Rows were chosen to be rich in hits. Some 2.8% of all compounds tested hit in one or more screens of this group.
AHR act = activates the human aryl hydrocarbon receptor; P35869; AHR-responsive luciferase reporter cells, luminescence; activation, % at 5 µM; hit rate 2.5% among 320,000; in the data active means activation above about 47%;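 further: 0% = vehicle wells and 100% = reference agonist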
Target sequence (P35869 whole entry, looked up): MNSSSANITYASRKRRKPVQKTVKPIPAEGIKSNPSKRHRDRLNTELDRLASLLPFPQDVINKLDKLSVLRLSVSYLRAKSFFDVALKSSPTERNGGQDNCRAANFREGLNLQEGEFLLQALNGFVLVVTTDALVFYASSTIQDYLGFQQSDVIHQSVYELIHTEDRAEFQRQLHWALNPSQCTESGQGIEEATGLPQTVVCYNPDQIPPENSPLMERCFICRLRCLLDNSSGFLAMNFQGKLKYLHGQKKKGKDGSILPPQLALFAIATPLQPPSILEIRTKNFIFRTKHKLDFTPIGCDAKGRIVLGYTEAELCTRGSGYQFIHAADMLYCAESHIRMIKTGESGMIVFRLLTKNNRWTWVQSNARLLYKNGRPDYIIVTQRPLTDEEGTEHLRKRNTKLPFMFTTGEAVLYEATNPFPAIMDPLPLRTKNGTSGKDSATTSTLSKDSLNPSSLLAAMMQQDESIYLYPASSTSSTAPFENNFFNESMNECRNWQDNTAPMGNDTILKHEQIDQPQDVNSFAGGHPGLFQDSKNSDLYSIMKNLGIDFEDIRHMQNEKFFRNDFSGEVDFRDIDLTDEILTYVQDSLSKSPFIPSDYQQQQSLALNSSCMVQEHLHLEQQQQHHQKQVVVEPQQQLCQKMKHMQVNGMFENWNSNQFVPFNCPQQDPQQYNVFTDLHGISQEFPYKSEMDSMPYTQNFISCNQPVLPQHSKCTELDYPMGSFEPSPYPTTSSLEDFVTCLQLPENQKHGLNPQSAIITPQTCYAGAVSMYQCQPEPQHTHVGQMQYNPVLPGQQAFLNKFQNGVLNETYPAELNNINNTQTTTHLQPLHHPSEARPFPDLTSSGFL
pCIP destab = p/CIP protein destabilization. Q05BA5. F442A p/CIP-EGFP cells, EGFP fluorescence, 16 h. decrease of EGFP signal, % at 10 µM. hit rate 0.01% among 290,000;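 active means EGFP signal decrease of at least 30% at 10 µM or well 3 SD below plate mean, unless failing retest; inactive means the rest, including hits failing retest or dose response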
Platelet DG rel = platelet dense granule release activity; inhibition, %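 (compounds screened at 7.5 µM in platelet-rich plasma)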; hit rate 0.22% among 300,000; AID 1663; human platelet-rich plasma, SFLLRN dense granule ATP release, luminescence;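 active means mean replicate score, as percent of positive control, at or above 50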
HIF act = HIF pathway transcriptional activation | U2OS HRE-luciferase reporter, luminescence; normalized: DMSO 0%, desferrioxamine 100% | activation, % at 7.5 µM (by protocol) | hit rate 0.32% among 300,000;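 active means mean activation of at least 10% of the iron chelator positive control signal, with at least half of replicates also reaching 10%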
PolyA inhibitor = blocks polyadenylation in yeast reporter cells; S. cerevisiae SKY197-pL101 polyadenylation reporter, beta-gal luminescence; efflux-impaired pdr1/pdr3 knockout yeast; score 100 = 6 SD above DMSO; activity score, % at 12 µM; hit rate 0.02% among 300,000; AID 1875;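 active means lowest replicate activity score at least 50, where 100 means six control SD above control mean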;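 further: yeast exposed to compound for 9 h at 30 °C; higher score means more reporter readthrough which indicates perturbed polyadenylation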
Numbers without * were called inactive; nt = no result shown.

SMILES	AHR act	pCIP destab	Platelet DG rel	HIF act	PolyA inhibitor
Cc1nnc2sc(-c3ccc(NC(=O)CSc4ccc(Cl)cc4)cc3)nn12	2	-1	3	2	-3
CC1(C)Cc2c(sc(NC(=O)C(=O)N3CCN(CCO)CC3)c2C(N)=O)CO1	0	7	-3	0	7
COc1ccc(F)cc1C(=O)C1CCCN(Cc2cccn2-c2cccnc2)C1 (centres undefined)	52*	4	1	0	-8
Cc1cc(O)ccc1NC(=S)NC(=O)c1cncc(Br)c1	60*	0	-2	0	3
COc1ccccc1/C=C/C(=O)OCC(=O)NCc1ccc2c(c1)OCO2	0	nt	nt	nt	nt
CCCCNc1nc(N(C)c2ccccc2)nc(-n2ccnc2)n1	61*	3	-6	-1	-15
COc1ccc(-c2cn3cc(C(=O)NN)ccc3n2)cc1	55*	-15	-17	3	-14
O=C(N/N=C/c1c(Cl)cccc1Cl)c1ccc(F)cc1	16	-8	4	1	-1
COC(=O)N/N=C/c1cn(Cc2c(Cl)cccc2Cl)c2ccccc12	64*	2	-16	0	-12
Cc1cccc(Nc2nnc(SCC(=O)N(C)C3CCS(=O)(=O)C3)s2)c1C (centres undefined)	-1	1	-16	0	1
Cc1nn(Cc2ccccc2Cl)c2sc(C(=O)NCCCn3ccnc3)cc12	49*	-5	11	4	-12
CCOC(=O)C1(CC2CCCCO2)CCN(C(=O)Nc2ccccc2CC)CC1 (centres undefined)	4	-2	-5	1	-3
COc1ccc(S(=O)(=O)Nc2cccc3c2O[C@H](CN(C)CC2CCCCC2)[C@@H](C)CN([C@H](C)CO)C3=O)cc1	1	nt	nt	nt	nt
O=C(COc1cccc2ccccc12)Nc1ccc(Cl)cc1C(=O)O	6	0	-7	15*	-15
O=C(/C=C/c1ncc(C(F)(F)F)cc1Cl)OCc1ccccc1	-3	14	0	0	5
Cc1cc(C)nc(N/N=C/C2=C(O)CC(c3ccc(F)cc3)CC2=O)n1 (centres undefined)	12	-15	-6	22*	-20
Cc1ccc2c(c1)-c1cc(C)nn1C(c1sccc1C)N2 (centres undefined)	27	-7	0	1	-5
CC(=O)Nc1ccc(SC[C@H](CC(C)C)N2CCN(CCc3ccccc3)CCC2=O)cc1	48*	-7	7	-1	0
CC(=O)OCCCNc1cc(Sc2nc3ccccc3s2)c2nonc2c1[N+](=O)[O-]	16	0	-1	1	5
CC(Sc1nc(N)cc(=O)[nH]1)C(=O)Nc1sc2c(c1C#N)CCCC2 (centres undefined)	-1	7	1	0	17
Cc1cc([N+](=O)[O-])ccc1N1C(=O)c2ccc(C(=O)Nc3ccccc3C(=O)O)cc2C1=O	2	-4	-1	-1	3
COc1ccccc1-c1nc(C#N)c(NCCCn2ccnc2)o1	70*	6	-10	-1	8
O=C(O)CCSCCCN1C(=O)c2cccc3cccc(c23)C1=O	49*	-12	-3	0	-6
O=C(Nc1ccncc1)Nc1ccc(F)c(Cl)c1	11	-7	10	1	6
Cc1cccc(NC(=O)c2cc(-c3cc(C)cc(C)c3O)n[nH]2)c1	66*	16	-1	1	0
SMILES	AHR act	pCIP destab	Platelet DG rel	HIF act	PolyA inhibitor
CCOC(=O)c1ccc(S(=O)(=O)NNC(=O)COc2ccccc2C)cc1	-1	-5	2	999*	-12
Cc1ccc(O)c(-c2cc(-c3cccc(F)c3)n[nH]2)c1	56*	-2	-1	6	1
COc1ccc2ccccc2c1/C=N\NC(=O)c1cccnc1	35	nt	0	0	11
COc1ccc(NC(=O)c2cc(-c3ccccc3O)n[nH]2)cc1Cl	nt	-2	0	3	3
Cc1cc2cc(CNC(=S)NCc3ccccc3)ccc2n1C	0	-26	3	0	-23
COc1ccc(S(=O)(=O)Nc2cc(SCC(=O)O)c(O)c3ccccc23)cc1	66*	6	3	4	-10
Cc1ccc(C(=O)N(CC(C)C)c2nc3ccccc3s2)o1	72*	-4	0	0	-45
O=C(C1=NN[C@@H]2C(=O)N(c3cccc(F)c3)C(=O)[C@H]12)c1ccc2ccccc2n1	99*	-2	9	0	0
O=C(/C=C/Nc1ccc(Br)cc1F)c1ccco1	46	-11	65*	-5	-22
COc1cccc(C(=O)NC23CC4CC(CC(C4)C2)C3)c1	8	5	0	1	-1
Cc1ccc(/C=C\c2nccc3c2[nH]c2ccccc23)cc1	51*	-1	8	4	-6
CCN1CCC2(CC1)C(C#N)=C(N)Oc1c2sc2nc(C)cc(C)c12	63*	-6	15	1	0
CN(CC(=O)Nc1ccc(F)cc1)C(=O)c1ccc(N2C(=O)CCC2=O)cc1	1	nt	nt	nt	nt
O=C(NN=C1CCCCCCC1)c1ccc2ccccc2n1	22	6	5	0	15
Nc1n[nH]c(-c2ccc(Br)cc2)c1Cl	62*	-15	0	0	-6
O=C1C=C(c2cc3ccccc3s2)CCC1	-4	nt	0	7	11
CCCCN(C(=O)c1c(C)[nH]c(C(=O)OCC)c1C)c1ccccc1	-1	-8	-3	10*	11
Cc1ccc(NC(=O)CCN2C(=O)c3cccc4cccc(c34)C2=O)cc1	47	1	3	0	28
COc1cc(OC)cc(C(=O)NC(=S)NCCc2ccccc2)c1	69*	-21	2	1	-20
CCCCN(C(=O)c1cc(=O)[nH]c2ccccc12)c1c(N)n(CCCC)c(=O)[nH]c1=O	8	17	-12	0	16
COc1ccccc1NC(=O)Nc1ccc(C(=O)N2CCCCC2)cc1	2	-3	92*	3	1
COc1ccc(-c2sc3ccccc3c2C#CCCO)cc1	33	2	4	0	-14
c1ccc2c(C3=NNC(=NC4CCCCC4)SC3)c[nH]c2c1	57*	-8	0	1	-16
N#C/C(=C/c1ccc([N+](=O)[O-])cc1)C(=O)Nc1ccccc1O	68*	-3	5	1	7
Cc1ccccc1CC(=O)N1CC(C)OC(C)C1 (centres undefined)	0	-5	1	1	5
O=C(Cn1cncn1)N/N=C/c1cccc2ccccc12	70*	0	-1	-2	2
COc1ccc(NC(=O)c2ccc(Br)o2)cc1	3	-15	19	3	11
O=C(Nc1cccc(Cl)c1)Nc1ccccc1C(=O)O	17	-3	75*	2	-19
COc1cc(OC)c(C2Nc3cccc4cccc(c34)N2)c(OC)c1	nt	-18	1	-11	12
